Measured values from article PMC10726135, “HNF4α isoforms regulate the circadian balance between carbohydrate and lipid metabolism in the liver”.
The full ranking holds about 18,000 sequences; the median of “log2 normalized intensity” is about 0.39, and the highest 2% start at about 6.6. For the sample, the highest values were picked, then their nearest neighbours and some sequences at random.

These sequences were tested against T1, HNF4alpha2 (COS-7 nuclear extract) (Homo sapiens, UniProt P41235 1-474) (assay: protein-binding microarray; COS-7 nuclear extract on double-stranded Agilent 4x180k PBM; binding buffer, salt, pH and temperature not given in the material; high values mean tight binding). Details: chain copies: 2; label: 3' end of strand 1 on the slide; dsDNA, one strand shown.
T1 sequence: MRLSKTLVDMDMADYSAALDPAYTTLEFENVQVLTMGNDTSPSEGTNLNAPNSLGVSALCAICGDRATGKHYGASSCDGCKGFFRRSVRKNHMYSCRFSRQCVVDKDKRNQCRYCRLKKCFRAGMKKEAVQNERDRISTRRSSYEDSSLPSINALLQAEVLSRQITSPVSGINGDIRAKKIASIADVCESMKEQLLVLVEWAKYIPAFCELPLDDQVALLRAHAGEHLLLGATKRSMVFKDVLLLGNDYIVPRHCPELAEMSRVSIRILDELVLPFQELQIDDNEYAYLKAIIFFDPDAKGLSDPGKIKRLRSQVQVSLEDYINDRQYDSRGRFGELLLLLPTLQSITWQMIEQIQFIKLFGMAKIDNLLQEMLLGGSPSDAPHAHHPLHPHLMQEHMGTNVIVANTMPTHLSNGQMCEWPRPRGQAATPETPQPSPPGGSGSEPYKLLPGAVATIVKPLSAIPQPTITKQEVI
Outline: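 The binding signal is Agilent software's gProcessedSignal after background correction and normalization. Arrays were a custom Agilent SurePrint G3 4x180k design of double-stranded ~60-nt oligonucleotides with ~44,000 test sequences in quadruplicate, probed with nuclear extracts of COS-7 cells transiently expressing a human HNF4α isoform. Scans were made at 2-µm resolution on an Agilent G2565CA scanner.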

| Sequence | binding signal [log2 normalized intensity] |
| --- | --- |
| TATCCCTGGAGCCTTAGAAGATGACCTTTTGCCTAGGGAGATTAGAGTATCGGTCGA | 5.59 |
| GACATGCAGTATGGGGACTTTGGACTCCTGGCCTAGGGAGATTAGAGTATCGGTCGA | 7.53 |
| AGTGGTTTAAAAACTTATCTTGTGACCTTTGCCTAGGGAGATTAGAGTATCGGTCGA | 6.81 |
| GAGCACTCATTCCTATTCGGTGCTGACCTTGCCTAGGGAGATTAGAGTATCGGTCGA | 3.47 |
| AAACTTTAGTAGTCCAAAGCTCAGATTGCCGCCTAGGGAGATTAGAGTATCGGTCGA | 0.566 |
| CCCTCCCCCCACTCAAAATAGGAGTTAAGGGCCTAGGGAGATTAGAGTATCGGTCGA | 2.45 |
| TAATCAGCTTAAGCATACAGATTACATCTCGCCTAGGGAGATTAGAGTATCGGTCGA | -0.798 |
| CCTTGACCCTTCCTCCCATTTGCTGCTCTAGCCTAGGGAGATTAGAGTATCGGTCGA | 2.08 |
| GGAATGACCTTTGATATTTGTGCCTAGTGGGCCTAGGGAGATTAGAGTATCGGTCGA | 4.8 |
| TCAGTCTGGTTGAGGCAAGCAAAAGCCAAGGCCTAGGGAGATTAGAGTATCGGTCGA | -0.985 |
| TGTTTCCAATAGGTTTGATTTCAGCATGTTGCCTAGGGAGATTAGAGTATCGGTCGA | 1.59 |
| TTGTCAGTGCCCTATACAGACCTTTGTATAGCCTAGGGAGATTAGAGTATCGGTCGA | 2.96 |
| TCCCTATGTTGTCCCTGCCCTTTGTCCAGGGCCTAGGGAGATTAGAGTATCGGTCGA | 3.89 |
| CGAGCATGGCCGCTCCGCGAGGTGAGCCATGCCTAGGGAGATTAGAGTATCGGTCGA | 0.717 |
| TAAGAGCTATCAATGACCCATGTTTGCCCTGCCTAGGGAGATTAGAGTATCGGTCGA | 3 |
| GCAGATGTGTCTTTATAACAGACTGTAGGCGCCTAGGGAGATTAGAGTATCGGTCGA | 0.596 |
| AGGCCAGCTCATAGGGATCAGATAAGAAGTGCCTAGGGAGATTAGAGTATCGGTCGA | -0.997 |
| GGTATGTTTGTGATATTGTGAAATATATATGCCTAGGGAGATTAGAGTATCGGTCGA | 2.03 |
| CGGTGAGGGATTGTTTAGGTACAAAGTCCAGCCTAGGGAGATTAGAGTATCGGTCGA | 8.35 |
| CCAGATGATCTTTACCCTGGAATGCTGTTAGCCTAGGGAGATTAGAGTATCGGTCGA | 1.33 |
| GAAACCCTAAACCTGCAAACCTTTGACCTTGCCTAGGGAGATTAGAGTATCGGTCGA | 5.31 |
| CCGCGACAAGCGTCGCTGAGTGGAGGCCCAGCCTAGGGAGATTAGAGTATCGGTCGA | -0.847 |
| TATACCTGTACACTTACAAGTGTACAAAGGGCCTAGGGAGATTAGAGTATCGGTCGA | 2.65 |
| CCATCCTACAGGGTATGAATTTAACCTTTGGCCTAGGGAGATTAGAGTATCGGTCGA | 4.2 |
| TGCTCCAGTAAAAGCTCTACCTGACCTCCCGCCTAGGGAGATTAGAGTATCGGTCGA | 2.94 |
| ATGGTTTGACCCTGCGATAAGTAGATACCAGCCTAGGGAGATTAGAGTATCGGTCGA | 0.964 |
| ACTCCACATATTGTAGATAATACTGTGTCAGCCTAGGGAGATTAGAGTATCGGTCGA | 0.275 |

| Sequence | binding signal [log2 normalized intensity] |
| --- | --- |
| TGCGTGTTATCTATGGAACATGGACTTTGAGCCTAGGGAGATTAGAGTATCGGTCGA | 8.74 |
| TTGTCCCTTTTCTATCCAGATGATCTTTACGCCTAGGGAGATTAGAGTATCGGTCGA | 2.25 |
| CCCCTCCCTCCGCAACCTTTACTCCTTGTGGCCTAGGGAGATTAGAGTATCGGTCGA | 3.68 |
| TGGCTGGGCCCTGACCTCAAGTGACCTTTGGCCTAGGGAGATTAGAGTATCGGTCGA | 7.17 |
| AAGTATCTCGGTCAAACCTTTGACCCTTTAGCCTAGGGAGATTAGAGTATCGGTCGA | 6.7 |
| CCAGTGAGACCCATTTTGGACTTTGACCTCGCCTAGGGAGATTAGAGTATCGGTCGA | 11.9 |
| CATCTTTGAAGAGCACAGGGTCAGCAGATCGCCTAGGGAGATTAGAGTATCGGTCGA | 1.17 |
| AAATCCCCGCCTTTGACACAGGCGACCTTCGCCTAGGGAGATTAGAGTATCGGTCGA | 3.94 |
| CAAACGAGACTTTGGACTTTGGACTTGGGAGCCTAGGGAGATTAGAGTATCGGTCGA | 10.5 |
| TTCCACTGACTTGCAACCTTTGCCCTGTTGGCCTAGGGAGATTAGAGTATCGGTCGA | 6.31 |
| GGGATGGACTTTGGCCCTCAGCCCAATGTGGCCTAGGGAGATTAGAGTATCGGTCGA | 6.2 |
| AAGAAAAGCCTTGTGGCAGTGAGAACAGGTGCCTAGGGAGATTAGAGTATCGGTCGA | 0.143 |
| GGGGAGGGCATGGACTTTGGAATTAAGGAGGCCTAGGGAGATTAGAGTATCGGTCGA | 5.45 |
| ACCATCCACGGATGCATGATTGCTCTCTACGCCTAGGGAGATTAGAGTATCGGTCGA | -0.932 |
| CCTTGCTATGGAGTGGACTTTGGCTTATGCGCCTAGGGAGATTAGAGTATCGGTCGA | 6.18 |
| CTTTGCCCCCAGCCTCTCACAGTAGCCCAGGCCTAGGGAGATTAGAGTATCGGTCGA | 4.6 |
| TGATCCAGGGCAAAGGTCATAATTTGATCCGCCTAGGGAGATTAGAGTATCGGTCGA | 6.34 |
| CCCCTCAGTTTTTCTCTTTTGACCTTTGGAGCCTAGGGAGATTAGAGTATCGGTCGA | 8.9 |
| AAAAAATTACTGACCCTTGCACTGTAAGATGCCTAGGGAGATTAGAGTATCGGTCGA | 3.49 |
| CCACTTTGAATCAGGAGAGCATCTGAGTGTGCCTAGGGAGATTAGAGTATCGGTCGA | 1.15 |
| GTCAAGTAGAGACCTGTCTTCCTGGTGACCGCCTAGGGAGATTAGAGTATCGGTCGA | 2.19 |
| CCTTGGATCTCCTGCACCTGAACTTTGCTCGCCTAGGGAGATTAGAGTATCGGTCGA | 6.35 |
| GGCCTCCCCATCCTCATGACAGTACCTCTCGCCTAGGGAGATTAGAGTATCGGTCGA | 2.32 |
| CTAAGAGATTTGAATATGTACATGGACTTTGCCTAGGGAGATTAGAGTATCGGTCGA | 6.19 |
| AGATGGGGTGAACTTTGGACCACATATAGAGCCTAGGGAGATTAGAGTATCGGTCGA | 7.14 |
| ACAGTTCTGATACATTGGACAACTGTACTTGCCTAGGGAGATTAGAGTATCGGTCGA | 2.1 |
| GCGGCTTCAGAGGCCAGCAGTGCTTTTCCCGCCTAGGGAGATTAGAGTATCGGTCGA | -0.963 |
